# Compounds with a hit are over-represented: about 19% of the library has one in this group of screens.
# KB-V1 cytotox: kills drug-selected multidrug resistant KB-V1 cells. KB-V1 MDR cells viability, CellTiter-Glo, 72 h. Potency, µM (series often up to 46.1 µM), hits mostly cytotoxic. actives 3.4% (n = 400,000); note: nearly all actives have a fitted effect of over 60% in size
#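 KB-V1 MDR subline cells in DMEM (phenol-red free, 10% FBS) exposed to compounds in qHTS concentration series for 72 h at 37 degrees C. Viability read by CellTiter-Glo luminescence; concentration-effect curves fitted after normalization and correction.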
# HT1080 IDH1KD tx: HT-1080 IDH1 knockdown cell toxicity (counter line). HT-1080 IDH1 knockdown viability, ATP luminescence, 48 h. Potency, µM (titrated, usually from 46.1 µM), for the others: top-dose activity, negative = toxicity, most hits filed as cytotoxic. actives 2% (n = 360,000). AID 686971;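 note: 0% = DMSO wells and -100% = cell-free medium wells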
#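 Cytotoxicity counter-line: IDH1KD HT-1080, 48 h, CellTiter-Glo. Curves classed by r2, magnitude and activity.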
# TDP1 cell CPT: DT40-hTDP1 cell growth loss with CPT | Potency, µM (top dose mostly 46.2 µM), for the others: at the top dose activity change, negative = growth inhibition, usual class: inhibitors | chicken DT40 Tdp1-/-;hTDP1 cells + 20 nM CPT, ATP luminescence, 48 h | actives 12% (n = 420,000); note: nearly all actives have a fitted effect of over 55% in size
#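 Chicken DT40 Tdp1-/- cells stably complemented with human TDP1 were seeded at 400 cells/well in medium containing 20 nM camptothecin, exposed to pin-transferred compounds, and grown at 37 °C for at least 48 hr. Viability was read as ATP luminescence.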
# DT40 TDP1 no CPT: qHTS for Inhibitors of human tyrosyl-DNA phosphodiesterase 1 (TDP1): qHTS in cells in absence of CPT | actives 15% (n = 420,000) | Potency, µM (doses to about 46.2 µM), for the others: at the top dose activity change, negative = growth inhibition, most hits filed as inhibitors | AID 686978, 2013 | DT40 Tdp1-/- hTDP1 cells, no CPT, ATP luminescence, 48 h; note: nearly all actives have a fitted effect of over 55% in size
#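 A cellular qHTS used chicken DT40 cells lacking endogenous Tdp1 but carrying stably transfected human TDP1. Compounds were applied without camptothecin, and cell growth kinetics were judged by ATP-dependent luminescence after ≥48 hr.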
# HT1080NT lethal: kills 2HG-producing HT-1080-NT fibrosarcoma cells | HT-1080-NT fibrosarcoma viability, CellTiter-Glo ATP luminescence, 48 h | Potency, µM (series often up to 46.1 µM), for inactives: at the highest dose activity, negative = less viability, hits mostly cytotoxic | actives 1.6% (n = 360,000) | AID 686970;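 note: NT is the 2HG producing partner of a matched IDH1 knockdown line; 0% = DMSO-treated cells and -100% = media-only wells without cells; nearly all actives have a fitted effect of over 55% in size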
#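 Luminescent CellTiter-Glo readout after 48 hours of compound exposure at 37 degrees C defined viability of HT-1080-NT cells. Activity was normalized to DMSO wells and cell-free media wells; concentration-response curves were fitted and assigned curve classes.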
# KB-3-1 tox: KB-3-1 parental cell cytotoxicity; actives 1.4% (n = 400,000); Potency, µM (series often up to 46.1 µM), most hits filed as cytotoxic; KB-3-1 viability, CellTiter-Glo ATP luminescence, 72 h; note: nearly all actives have a fitted effect of over 60% in size
#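 Luminescent ATP read-out (CellTiter-Glo) measures survival of drug-naive KB-3-1 cells after 72 h compound exposure at 37 °C. Titration series was screened from lowest to highest concentration, with DMSO vehicle plates as background controls.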
# Numbers without * were called inactive; i = inactive; ? = inconclusive; . = not tested or not shown; [ ] = dose if it differs, or a comment. Calls come from the whole dose curve; as a rule, active = well fitted curve in the direction sought with a large enough effect; inconclusive = small, poorly fitted or top-dose-only effect, or another doubt; inactive = no such curve, though single readings can be large; an effect the other way counts as inactive or inconclusive. Unless noted, % is set by controls: 0 for no effect and ±100 for the full control effect; potency is the fitted concentration of half-maximal effect.
SMILES,KB-V1 cytotox,HT1080 IDH1KD tx,TDP1 cell CPT,DT40 TDP1 no CPT,HT1080NT lethal,KB-3-1 tox
CCOc1cc(Br)ccc1S(=O)(=O)N1CC(C)OC(C)C1 (configuration not stated),i,-22.1%,25.9µM*,?,?,i
CN(N)c1nc(-c2ccccc2)nnc1C(F)(F)F,i,8.1%,-6.2%,-17.3%,-1.1%,i
CNc1ccc(/C=C2\C=Cc3ccccc32)cc1,i,.,?,-98.6%,.,i
C/C(Cl)=C/Cn1c(SCC(C)C)nc2c1c(=O)[nH]c(=O)n2C,i,-0.1%,?,8.2µM*,1.1%,i
CCOC(=O)c1cc2c(N)c(C(=O)c3cc(C#N)c(SC)nc3C)sc2nc1C,i,-2.4%[9.24 µM],13µM*,10.3µM*,-14.5%,i
COc1ccc(-c2nn(-c3ccccc3)cc2/C=N/Nc2ccc3ccccc3n2)cc1OC,?,-2.2%,3.26µM*,4.11µM*,-4.0%,i
O=C(N/N=C/c1cccc(OC(=O)c2cccc(Br)c2)c1)c1cccnc1,i,-1.7%,0.7%,-2.6%,4.3%,?
CCN(CC)S(=O)(=O)c1ccc(N2CCCC2)c(NS(=O)(=O)c2ccc(F)cc2)c1,i,-7.3%,?,14.6µM*,-0.6%,i
CCC1CCCCN1C(=O)c1sc2nc(C)nc(N(CC)CC)c2c1C (configuration not stated),i,1.9%,?,16.4µM*,-6.8%,i
CS(=O)(=O)N(Cc1nc(-c2ccc(F)cc2)no1)c1ccccc1Cl,?,-0.2%,18.4µM*,?,-5.9%,i
CN(C)CCNc1c2c(nc3ccccc13)CCC2,i,?,?,18.4µM*,-29.5%,i
CCC(C)c1ccc(S(=O)(=O)N2CCN(C(=O)COc3ccc4c(C)cc(=O)oc4c3)CC2)cc1 (configuration not stated),i,-6.5%,?,14.6µM*,1.1%,i
COc1cccc(CC(=O)Nc2ccc3nc(Nc4cccc(C(F)(F)F)c4)cc(C)c3c2)c1,i,.,?,18.4µM*,.,i
CC1CC[C@@]2(C(=O)O)CCC3(C)C(=CCC4[C@]5(C)CC(O)C(O)[C@](C)(CO)C5C(O)C[C@@]43C)C2C1C (some centres not stated),.,.,1.0%,0.4%,.,.
CCC(=O)N1CCN(c2cc(N3CCCC3)c(F)cc2[N+](=O)[O-])CC1,?,?,-16.7%,8.3%,-2.2%,i
COc1ccc(CN(C(=O)c2snc(C(N)=O)c2N)C(C(=O)NC2CCCC2)c2cc(OC)ccc2OC)cc1 (configuration not stated),?,0.1%,-27.9%,?,-8.3%,i
O=C1c2oc3ccccc3c(=O)c2C(c2cccc(O)c2)N1c1nncs1 (configuration not stated),.,.,-12.4%,-3.7%,.,.
CCN1C(=O)/C(=c2\o/c(=C3\C=Cc4ccccc4N3CC)c(=O)n2CC)SC1=S,i,?,-25.1%,-28.4%,22.7%,i
COc1ccccc1NC(=S)NC(NC(=O)CC(C)C)C(Cl)(Cl)Cl (configuration not stated),i,7.9%,?,?,3.6%,i
O=C(Cn1ncc2c3ccccc3n(Cc3ccccc3)c2c1=O)NC1CCCC1,i,12.6%,-19.5%,0.5%,1.9%,i
Oc1ccccc1C=NN=Cc1ccccc1Cl,?,-2.6%,-2.6%,?,0.5%,i
Brc1ccc(C2=CC(c3cccs3)n3ncnc3N2)cc1 (configuration not stated),i,?,?,7.31µM*,-36.2%,i
Cc1cccc(OCCCC(=O)NCC(=O)Nc2cccc(C)c2C)c1,i,4.1%,-27.1%,-22.8%,-2.1%,i
Cc1ccc(S(=O)(=O)N2CCN(C(=O)COC(=O)Cc3ccc(F)cc3)CC2)c(C)c1,i,4.7%,-2.4%,-14.8%,7.6%,i
O=C(Nc1nc(-c2ccc(S(=O)(=O)N3CCCC3)cc2)cs1)C1COc2ccccc2O1 (configuration not stated),?,1.8%,9.2µM*,7.31µM*,0.6%,i
SMILES,KB-V1 cytotox,HT1080 IDH1KD tx,TDP1 cell CPT,DT40 TDP1 no CPT,HT1080NT lethal,KB-3-1 tox
Cc1ccc(-c2cn3c(n2)sc2cc(C(=O)NCc4cccs4)ccc23)cc1,i,.,14.6µM*,20.6µM*,.,i
Cc1cccc2nc(C(=O)Nc3cccc(C(=O)NC4CC4)c3)cn12,i,12.9%,13µM*,?,7.1%,i
COc1ccc(CCNC(=O)C(=O)NCC2OCCN2S(=O)(=O)c2ccc3c(c2)OCCO3)cc1OC (configuration not stated),.,0.7%,?,?,0.7%,.
COc1ccc(C2CC(=O)c3c(O)cc(O)cc3O2)c(CC=C(C)C)c1OC (configuration not stated),i,-2.3%,23.1µM*,?,-0.2%,i
CCN1CCCC1CNC(=O)c1cnn(-c2nccc(-c3cc(OC)ccc3OC)n2)c1C (configuration not stated),.,.,10.1%,-22.9%,.,.
COc1cc2c(cc1OC)CN(C(=O)c1cc(C3CC3)nn1-c1ccccc1)CC2,i,3.0%,18.4µM*,?,0.3%,i
Cc1ccc(CNC(=O)C(=O)NCC2OCCN2S(=O)(=O)c2ccc3c(c2)OCCO3)cc1 (configuration not stated),?,-2.0%,25.9µM*,-22.3%,0.0%,i
Cc1nc(C(=O)Nc2cccc(Cl)c2)nn1-c1cc(OC(C)C)c(Cl)cc1Cl,?,-4.6%,16.4µM*,?,0.0%,i
COc1cccc(C(=O)Nc2ccc(N3CCN(C(=O)c4cccs4)CC3)cc2)c1,2.31µM*,2.59µM*,2.31µM*,4.61µM*,?,5.17µM*
CCN1CCCC(CO)(Cc2ccccc2)C1 (configuration not stated),?,4.3%,5.2%,-6.8%,-11.4%,i
CC1CCC(NC(=O)COc2ccc(C(=O)c3ccccc3)cc2)CC1 (configuration not stated),?,?,?,10.3µM*,-23.0%,?
CC(C)C(=O)N1CCC1(C)C(=O)Nc1cc(-c2ccccc2)nn1C (configuration not stated),i,-0.7%,?,-28.0%,-0.5%,i
COc1ccc(NC(=O)c2oc3ccccc3c2NC(=O)c2cc(=O)c3ccccc3o2)cc1,i,.,?,?,.,i
CN(C)c1cc(-c2ccccc2)nc(N)n1,?,-26.8%,?,?,-16.4%,20.6µM*
O=C1c2[nH]nc(-c3ccccc3O)c2C(c2ccc(Cl)cc2)N1CCc1ccccc1 (configuration not stated),.,.,20.6µM*,16.4µM*,.,.
